# Pol iota inh: inhibitors of human DNA polymerase iota | Q9UNA4 | Pol iota fluorescent replication assay, 10 min | Potency, µM (doses to about 115 µM), for the others: at the top dose activity, negative = inhibition, usual class: inhibitors | 1% of 390,000 active
#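 Fluorescent replication assay read twice, at 0 min and 10 min after adding 50 nM (final) substrate. Enzyme (10 nM) and compounds were first incubated 15 min at room temperature; enzyme-free buffer wells were negative controls.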
# POLB inh: blocks human DNA polymerase beta activity; P06746; Pol beta primer extension/strand displacement, fluorescence kinetic; Potency, µM (doses to about 114 µM), inactives show at the top dose activity change, negative = inhibition, usual class: inhibitors; 1.3% of 340,000 active; note: % is set by controls: 0 for no effect and ±100 for the full control effect
#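 10 nM enzyme + cpd, 15 min RT; start with substrate 50 nM final; read 0 min and after 10 min RT. Corrected, normalized data; 4-parameter Hill curve fit.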
# POLK inh: blocks human DNA polymerase kappa activity; Q9UBT6; purified Pol kappa, fluorescent DNA synthesis assay, 10 min; Potency, µM (highest dose often 107 µM), inactives show at the top dose activity, negative = inhibition, most hits filed as inhibitors; 0.53% of 400,000 active; AID 588579; note: % is set by controls: 0 for no effect and ±100 for the full control effect
#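 Readout: fluorescence, taken kinetically at 0 and 10 min. Conditions: 10 nM Pol kappa, 15 min RT compound preincubation, 50 nM substrate final. Controls: enzyme-free buffer wells.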
# TDP1 block: TDP1 (human) enzyme inhibition. Q9NUW8. recombinant TDP1, AlphaScreen DNA substrate cleavage. Potency, µM (titrated, usually from 130 µM), for inactives: at the highest dose activity change, negative = inhibition, most hits filed as inhibitors. 0.28% of 350,000 active; note: % is set by controls: 0 for no effect and ±100 for the full control effect; nearly all actives have a fitted effect of over 40% in size
#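 Recombinant E. coli-expressed Tdp1 (1 nM) preincubated with compound 15 min at RT, then 5'-biotin/3'-phosphotyrosine-FITC DNA substrate (15 nM) added for 5 min. AlphaScreen beads (10 ug/ml) added, 10 min RT; tyrosine-FITC cleavage read as signal loss.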
# FEN1 inhibitor: human FEN1 inhibition | P39748 | Recombinant FEN1 flap cleavage, fluorescence, 15 min | Potency, µM (top dose mostly 114 µM), for inactives: at the highest dose activity change, negative = inhibition, actives largely listed as inhibitors | 0.35% of 390,000 active | AID 588795; note: % is set by controls: 0 for no effect and ±100 for the full control effect; nearly all actives have a fitted effect of over 65% in size
#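 With each library titrated from low to high concentration, compounds met 10 nM FEN1 for 15 min at room temperature before 50 nM substrate was added; readings at 0 and 15 min fed four-parameter Hill curve fits.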
# POLH inh: inhibitors of human DNA polymerase eta; 1.2% of 390,000 active; recombinant Pol eta, fluorescent DNA replication assay; Potency, µM (highest dose often 114 µM), for the others: at the highest dose activity change, negative = inhibition, most hits filed as inhibitors; Q9Y253; note: % is set by controls: 0 for no effect and ±100 for the full control effect
# Target sequence (Q9Y253 whole entry, looked up): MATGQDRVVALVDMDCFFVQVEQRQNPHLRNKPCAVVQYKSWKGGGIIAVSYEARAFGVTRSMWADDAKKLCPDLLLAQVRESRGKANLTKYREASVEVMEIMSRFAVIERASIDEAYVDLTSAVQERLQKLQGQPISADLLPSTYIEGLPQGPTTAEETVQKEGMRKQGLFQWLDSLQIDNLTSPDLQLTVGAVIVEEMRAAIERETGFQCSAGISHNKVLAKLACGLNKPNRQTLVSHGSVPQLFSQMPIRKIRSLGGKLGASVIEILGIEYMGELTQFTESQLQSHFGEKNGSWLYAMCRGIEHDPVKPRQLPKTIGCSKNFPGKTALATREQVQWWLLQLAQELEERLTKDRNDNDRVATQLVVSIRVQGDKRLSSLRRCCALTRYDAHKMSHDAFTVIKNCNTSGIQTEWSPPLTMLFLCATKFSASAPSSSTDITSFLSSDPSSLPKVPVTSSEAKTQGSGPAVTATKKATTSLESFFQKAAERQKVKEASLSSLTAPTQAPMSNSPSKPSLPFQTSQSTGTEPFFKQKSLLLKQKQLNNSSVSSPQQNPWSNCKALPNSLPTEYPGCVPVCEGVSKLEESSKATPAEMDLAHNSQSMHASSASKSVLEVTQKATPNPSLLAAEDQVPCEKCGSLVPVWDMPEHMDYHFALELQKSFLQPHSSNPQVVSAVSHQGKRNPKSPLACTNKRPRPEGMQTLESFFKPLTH
#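 Pol eta (10 nM) was preincubated with compounds for 15 min at room temperature, after which fluorescent replication substrate (50 nM final) was added to start the reaction. Fluorescence was read kinetically at 0 and 10 min.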
# * hit, by the source's call; u = inconclusive; x = no result shown; [ ] = another dose, or the depositor's remark. Shown are actives, neighbours in structure and some others; about 2.4% of the full set was active somewhere. Calls come from the whole dose curve; as a rule, active = well fitted curve in the direction sought with a large enough effect; inconclusive = small, poorly fitted or top-dose-only effect, or another doubt; inactive = no such curve, though single readings can be large; an effect the other way counts as inactive or inconclusive. Potency is the fitted concentration of half-maximal effect.
SMILES,Pol iota inh,POLB inh,POLK inh,TDP1 block,FEN1 inhibitor,POLH inh
Cc1nc2ccccn2c1C(=O)N/N=C/c1ccc(CNC(=O)C(=O)Nc2ccccc2)o1,89.1µM*,u,-20.2%,2.7%,-6.5%,u
CCC(C)C(N)C1=NC(C(=O)N[C@@H](CC(C)C)C(=O)N[C@H](CCC(=O)[O-])C(=O)N[C@H](C(=O)N[C@H]2CCCCNC(=O)[C@H](CC(N)=O)NC(=O)[C@@H](CC(=O)[O-])NC(=O)[C@H](Cc3cnc[nH]3)NC(=O)[C@@H](Cc3ccccc3)NC(=O)[C@H]([C@@H](C)CC)NC(=O)[C@@H](CCCN)NC2=O)[C@@H](C)CC)CS1.[Zn+2] (stereo partly specified),0.891µM*,x,u,x,8.91µM*,u
CCOC(=O)c1cc(-c2ccc(F)cc2)n(CCC(=O)Nc2nc3cc(C)c(C)cc3s2)c1C,26.1%,71.6%,-13.4%[60.1 µM],-2.8%,13.2%,-8.4%
Cc1ccc(Cl)cc1NC(=O)C(NS(=O)(=O)c1cccc2nsnc12)c1ccccc1 (stereo unspecified),-14.5%,0.5%,-2.7%,2.3%,-19.6%,-7.8%
CCc1ccc(CNC(=O)c2cc3n(n2)CCCN(Cc2ccccc2)C3=O)cc1,22.1%,1.2%,-8.3%,2.0%,-16.7%,-16.7%
Cc1ccc(Sc2ccc(N3CCCC(C(=O)Nc4ccc(F)cc4)C3)nn2)cc1 (stereo unspecified),0.0%,2.0%,-5.1%,-4.5%,-11.6%,-20.7%
CCOC(=O)c1c(N)sc(=S)c2c1CCC2,u,8.91µM*,-29.4%,x,-19.1%,u
COc1cc(C(=O)OCC(=O)N(CC(C)C)C2CCS(=O)(=O)C2)cc(OC)c1C (stereo unspecified),u,x,-5.1%,31.6µM*,-4.2%,u
O=C(CSc1nnc(-c2ccccc2)o1)c1nnc(-c2ccccc2)o1,-23.9%,-24.1%,-13.7%,9.1%,9.1%,20µM*
CCOc1ccc(NC(=O)CNC(=O)c2nn(-c3ccc(OC)c(OC)c3)c(=O)c3ccccc23)cc1,u,-24.9%,-1.0%,0.3%,11.9%,-28.0%
CCCN(CCC)C(=O)Cn1c(=O)n(-c2ccc(Cl)cc2)c(=O)c2c3c(sc21)CCCC3,26.3%,15.7%,1.3%,-0.9%,-6.5%,-16.2%
Cc1cc(C)c2c(NC(=O)c3ccccc3Cl)c(C(=O)NCc3ccc(Cl)cc3)sc2n1,-19.5%,22.4µM*,-16.4%,-4.5%,-19.4%,x
COc1ccc(NC(=O)CN(c2ccccc2)S(=O)(=O)N(C)C)cc1OC,14.1µM*,39.8µM*,u,-10.9%,9.8%,44.7µM*
O=C(COC(=O)/C=C/c1ccc2ccccc2n1)NNC(=O)c1ccccc1,x,x,x,x,x,39.8µM*
CN1C/C(=C/c2ccccc2[N+](=O)[O-])C(=O)/C(=C\c2ccccc2[N+](=O)[O-])C1,89.1µM*,x,u,x,u,u
O=S(=O)(/N=C(/Sc1ccccc1)c1ccccc1)c1ccc(Cl)cc1,u,x,-18.5%,-9.1%,-10.2%,x
Cc1ccc(N2C(=O)[C@@H]3[C@H](C2=O)C2c4ccccc4C=CN2[C@@H]3C(=O)c2ccco2)c(C)c1 (stereo partly specified),u,20.8%,-23.0%,5.9%,-0.9%,28.2µM*
Cc1ccc(NS(=O)(=O)c2cc3c(cc2N2CCC2)NC(=O)CC3)cc1C,x,x,x,0.9%,x,x
Cc1c(NC(=O)c2cc([N+](=O)[O-])ccc2N2CCOCC2)cccc1-c1nc2ccccc2o1,22.4µM*,11.0%,9.4%,-3.2%,-4.7%,-21.5%
COc1ccc2nc(-c3ccccc3)cc(C(=O)OCC(=O)N3CCCCC3)c2c1,u,x,-39.3%,44.7µM*,-24.5%,u
COc1ccc(/C=C2\SC(=S)N(CCC(=O)Nc3ccc(C(=O)O)cc3)C2=O)cc1OC,107.4%,u,-9.2%,x,-9.1%,31.6µM*
CC1=C(C(=O)O)N2C(=O)C(NC(=O)c3c(F)cccc3F)C2SC1 (stereo unspecified),-6.0%,x,-12.9%,7.8%,3.8%,-1.9%
O=C(CCC1N=C2c3ccccc3N=C(SCc3ccc(F)cc3)N2C1=O)NCc1ccc(F)cc1 (stereo unspecified),10.5%,0.2%,0.9%[60.1 µM],-4.4%,-0.5%,-2.6%
COc1ccc(OC)c(NC(=O)c2ccc3c(c2)c(C)c(C)n3Cc2ccc(F)cc2)c1,5.6%,-3.0%,-1.1%,10.5%,4.8%,-7.3%
Cc1c(Cl)cccc1NC(=O)c1ccc2c(c1)CCN2S(=O)(=O)c1ccccc1,-4.7%,23.4%,-0.7%,-2.3%,-17.0%,4.3%
SMILES,Pol iota inh,POLB inh,POLK inh,TDP1 block,FEN1 inhibitor,POLH inh
COc1ccc2nc(-c3ccccc3)cc(C(=O)OCC(=O)N3CC(C)OC(C)C3)c2c1 (stereo unspecified),u,x,-26.3%,x,u,79.4µM*
CCOc1ccc(-c2nc3c(c(SCC(=O)N4CCCCC4)n2)Cc2cc(C)ccc2O3)cc1,9.4%,0.3%,-19.0%,-1.3%,0.0%,-7.2%
NS(=O)(=O)c1ccc(CCNC(=O)CCC(=O)c2cccs2)cc1,-19.0%,x,-17.8%,-2.8%,20.0%,89.1µM*
O=C1OC(c2cccs2)=N/C1=C\c1ccc(-c2cccc(Cl)c2)o1,u,-0.3%,-21.9%,4.1%,-0.6%,u
O=C1/C(=C\c2ccc(Br)o2)SC(=Nc2ccccc2)N1c1ccccc1,u,0.398µM*,u,4.3%,3.8%,-27.8%
CC(C)(C)c1ccc2c(c1)OC(C(=O)N/N=C\c1ccccn1)CO2 (stereo unspecified),-13.4%,20.7%,-20.3%,8.0%,-8.7%,-16.4%
CC1(OC(=O)CCc2ccccc2)C(=O)C=C2C=C(c3ccsc3)OC=C2C1=O (stereo unspecified),x,44.7µM*,x,0.0%,x,x
CCCCNC(=S)N1CCN(C(c2ccccc2)c2ccccc2)CC1,100.4%,0.0%,-10.2%,8.8%,-16.3%,-24.5%
CCN(CCCNC(=O)c1cc2cc3ccc(OC)cc3nc2s1)c1cccc(C)c1,79.4µM*,3.98µM*,u,-14.9%[12.3 µM],u,u
CCCCN(CC)CCNC(=O)CN1C(=O)COc2ccc(S(=O)(=O)N3CCOCC3)cc21,13.3%,0.0%,-9.0%,2.3%,-9.0%,0.9%
COc1ccc2c(CC(=O)N3CCN(S(=O)(=O)c4cccs4)CC3)coc2c1,19.3%,5.1%,-11.3%,6.1%,-12.5%,2.9%
Cc1cc(=O)n2nc(-c3ccccc3)sc2n1,15.8%,u,-1.5%,5.7%,1.1%,8.3%
CCOc1ccc(N=Nc2c(=O)[nH]n3c(=O)cc(C)[nH]c23)cc1,-12.3%,-3.1%,-13.9%,6.7%,-5.2%,-7.9%
CCC(C)Sc1nc2c(c(=O)[nH]1)C(c1cccs1)C1=C(CCCC1=O)N2 (stereo unspecified),u,25.1µM*,-41.9%,-1.2%,3.4%,u
CCCNC(=O)c1cnn2c(C(F)F)cc(-c3ccccc3)nc12,9.4%,-6.5%,-2.8%,-1.1%,0.9%,-8.6%
Cc1ccc(NC(=O)CN2C(=O)CCc3ccccc32)cc1C,u,22.4µM*,-38.8%,5.2%,2.9%,0.4%
S=c1[nH]nc(-c2ccccn2)n1/N=C/c1ccc(-c2ccccc2Cl)o1,43.2%,22.4µM*,-15.3%,5.0%,-10.2%,1.5%
CCOc1ccccc1NC(=O)Cn1nc(N2CCN(c3ccccc3)CC2)ccc1=O,-12.1%,4.8%,0.4%,5.3%,-3.0%,-16.8%
O=C(O)c1ccc2nc3c(nc2c1)-c1ccccc1C3=O,111.3%,-2.7%,-17.5%,-2.5%,u,22.4µM*
O=C(N/N=C/c1cn(-c2ccccc2)nc1-c1ccc2c(c1)OCCO2)c1ccncc1,u,-14.1%,-26.0%,50.1µM*,5.1%,-14.6%
COc1cc(N2Cc3ccccc3C2)ccc1C=O,u,11.2µM*,-23.3%,x,-15.0%,u
COc1ccc(N2CC(NC(=O)COc3ccc4ccccc4c3)CC2=O)cc1OC (stereo unspecified),8.7%,12.3%,5.1%[60.1 µM],5.2%,3.3%,-11.0%
Cc1ccc2nc3c(c(C(=O)O)c2c1)CCC3,u,44.7µM*,-42.5%,-5.8%,u,31.6µM*
